Screens (PubChem)
In the library only some 4% were active in any assay of this set; here they are far more common.
TWEAK Fn14 block: inhibitors of TWEAK-Fn14 signaling, primary screen, luciferase reporter cells, uHTS. 360,000 tested, 2% active. TWEAK-stimulated Fn14 reporter cells, luciferase luminescence, 8 h. inhibition, % at 10 µM; in the data active = inhibition above about 50%
CF NFkB block: inhibitors of PAF-induced NF-kB signaling, primary screen, cell-based, GFP fluorescence, uHTS; KKLEB NF-kB-GFP reporter, GFP fluorescence overnight; 360,000 tested, 0.86% active; inhibition, % at 5 µM;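 active = at least 50% inhibition at 5 µM, scaled per plate between neutral and stimulator controls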;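 also: PAF is a Pseudomonas aeruginosa culture filtrate used as stimulus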
TROY NFkB inh: inhibitors of TROY-driven NF-kB signaling, primary screen, Q293 LMP1-TROYcd cells, NF-kB luciferase, uHTS. Q293 LMP1-TROYcd NF-kB luciferase reporter, 4 h. inhibition, % at 10 µM. 360,000 tested, 0.98% active;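 active = compounds whose plate-normalised and pattern-corrected inhibition of the luciferase reporter signal at the single screening dose is 50% or more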
Peg3 prom inh: Peg3 promoter-driven luciferase inhibitors, primary screen, cell-based, HeLa, luciferase luminescence | HeLa PEG-Prom luciferase reporter, overnight | inhibition, % at 20 µM | 360,000 tested, 1.7% active | AID 588405, 2011;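 active = inhibition of at least 50% at 20 µM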
KKLEB cytotox: cytotoxicity in KKLEB CF airway cells, primary screen, cytotoxicity control for CF NF-kB inhibitor project, cell-based, uHTS, fluorescence assay plates. KKLEB CF airway cells viability, ATPlite luminescence, overnight; active compounds read low; cells stimulated with P. aeruginosa culture filtrate. activity change (cytotoxicity), % at 5 µM. 360,000 tested, 0.36% active;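 active = corrected activity change at or below -50% at 5 µM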
HIF-2a inh: HIF-2a reporter inhibitors, primary screen, luminescence, 786-0 RCC cells. 360,000 tested, 0.72% active. AID 624352, 2012. inhibition, % at 18.8 µM. 786-0 RCC cells HIF-2a reporter, luciferase luminescence, overnight;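 active = inhibition of the luminescence signal of 40% or more relative to plate controls, in a single-dose primary screen at 18.75 µM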
Of the large screens only hits and unclear results are named; the others gave an inactive call.

Cc1nc2ccccc2c2oc(C(=O)N3CC(C)CC(C)C3)cc12 (stereo not drawn)	none
CCOc1ccccc1NC(=O)N1CCCc2ccccc21	TROY NFkB inh 75
CC(Sc1nnnn1-c1cccc(F)c1)C(=O)NC1CCCC1 (stereo not drawn)	none
COc1ccc(/C=N/Nc2cc(C)nc3c(C)cccc23)cc1	Peg3 prom inh 110.7
Cc1cc(=O)n2[nH]c(SCc3c(F)cccc3Cl)nc2n1	none
Cc1ccc2nc(-c3cccc(N)c3)[nH]c2c1	TWEAK Fn14 block 61
COc1cc(CCNC2=CC(=O)c3ncccc3C2=O)ccc1O	CF NFkB block 77.9
NS(=O)(=O)c1cnccc1Nc1cccc(F)c1	none
Cc1nc2oc3ccccc3c(=O)c2cc1C(=O)O	none
Oc1ccccc1-n1c(-c2ccccc2)ccc1-c1ccccc1	Peg3 prom inh 57
Oc1ccc(-c2nc3c4c(ncn3n2)-c2ccccc2CC42CCCC2)cc1	TWEAK Fn14 block 77, Peg3 prom inh 111
CCN1/C(=C/c2ccc3cc(C)cc(C)c3[n+]2CC)Sc2cc(C)ccc21	Peg3 prom inh 99, KKLEB cytotox -53
O=C(CN1C(=O)CCC1=O)NNc1ccc2ccccc2c1	TWEAK Fn14 block 70.3, TROY NFkB inh 66.9
CCc1ccc2c(c1)C(=O)c1ccccc1C2=O	none
C(=C\c1ccccc1)/CN1CCN(C(c2cc3ccccc3o2)c2nnnn2Cc2ccccc2)CC1 (stereo not drawn)	none
O=C(Cc1ccccc1)N/N=C/c1cc(Br)cc(Cl)c1O	Peg3 prom inh 53.4
CCC1(C)Cc2[nH]c(=O)c(C#N)cc2CO1 (stereo not drawn)	TWEAK Fn14 block 86
O=C(NCc1ccc2c(c1)OCO2)c1ccc(NC(=O)C2CCCO2)cc1 (stereo not drawn)	none
COCCSc1nnc(NS(=O)(=O)c2ccc(C)cc2)s1	TROY NFkB inh 54
Cc1ccc(/C=N/Nc2nnc(Cl)c3ccccc23)cc1	none
CCOC(=O)c1sc2nc[nH]c(=O)c2c1C	none
CC(=O)N(C)c1ccc(NC(=S)Nc2cccc3ccccc23)cc1	none
Oc1c(C(Nc2cccc(C(F)(F)F)c2)c2cccnc2)ccc2cccnc12 (stereo not drawn)	none
COc1ccc(CCNC(=O)Cc2ccccc2)cc1OC	none
N#Cc1cc2c(nc1SCC(=O)N1CCOCC1)CCCCC2	TWEAK Fn14 block 95, TROY NFkB inh 81
CCc1nc(Nc2ccc3c(c2)OCO3)c2oc3ccccc3c2n1	TWEAK Fn14 block 50.5
Cc1ccc(C)c(-c2cc(C(=O)Nc3nccs3)c3ccccc3n2)c1	TWEAK Fn14 block 62
COCC(=O)N(Cc1cc2ccccc2[nH]c1=O)c1ccc(OC)cc1	none
Cc1ccc(C)c(S(=O)(=O)N2CCN(C(=O)Cc3ccc(S(=O)(=O)N4CCOCC4)s3)CC2)c1	none
CC(C)N(C(=O)CSc1nc2ccccc2n1-c1ccccc1)C(C)C	none
COc1ccc(-c2cc(CNc3nc4cc(-c5ccccc5C)sc4c(=O)n3C)on2)cc1	none
NC(=O)CSc1nnc(-c2ccc3c(c2)OCO3)o1	none
Cc1ccc(-n2nc3ccc(N)cc3n2)cc1	none
COc1cccc(C2CC(=O)Nc3cc(C)c(C)cc32)c1 (stereo not drawn)	none
CCCCC[C@@H]1C=C(C(=O)O)[C@H](c2ccc(Br)cc2)N1S(=O)(=O)c1ccc(C)cc1	none
O=C1CC(c2ccccc2)=NN1c1nc(-c2ccccc2)cs1	none
CN1CCN(c2ncnc3c2ncn3[C@H]2CN(Cc3ccc4c(c3)OCO4)C[C@@H](CO)O2)CC1	none
COc1cc(NCCCn2ccc(NC(=O)OCc3ccccc3)nc2=O)cc(OC)c1OC	none
COc1ccc(/C=C(\NC(=O)c2ccc(OC)cc2)C(=O)Nc2cccc(C(=O)O)c2)cc1	none
CCC(C)N(CCNC(=O)c1ccc2c(c1)NC(=O)c1ccccc1S2)C1CCCCC1 (stereo not drawn)	Peg3 prom inh 76
Clc1ccc(Nc2ncnc3ccc(Br)cc23)cc1	TWEAK Fn14 block 74, CF NFkB block 73
CC(C)(C)c1ccc(CC(=O)N2CCC2(C)C(=O)NCc2cccc3ccccc23)cc1 (stereo not drawn)	Peg3 prom inh 52.1
Cc1ccc2c(C)nc(Nc3nc(CSc4nc5ccccc5[nH]4)cc(=O)[nH]3)nc2c1	TWEAK Fn14 block 96, CF NFkB block 99, TROY NFkB inh 68, Peg3 prom inh 109, KKLEB cytotox -58
CC(CCN1CCOCC1)c1ccccc1 (stereo not drawn)	TWEAK Fn14 block 60.5
CC(C)(C)CNC(=O)C1(C)CCN1C(=O)Cc1ccc(-c2ccccc2)cc1 (stereo not drawn)	TWEAK Fn14 block 66.6
CC(C)CN(C(=O)CCCSc1nc2ccccc2[nH]1)c1c(N)n(Cc2ccccc2)c(=O)[nH]c1=O	none
Cc1ccc2c(CN(C)Cc3ccc(Cl)cc3Cl)cc(=O)oc2c1	none
CCCc1cc(=O)n2[nH]cc(-c3ccc(Cl)cc3)c2n1	Peg3 prom inh 56.8
CC1CCN(C(=O)c2ccc(S(=O)(=O)Cc3ccccc3F)c([N+](=O)[O-])c2)CC1	TWEAK Fn14 block 63.4
Oc1ccccc1C=Nc1cccc2ccccc12	TWEAK Fn14 block 69, TROY NFkB inh 66
COc1ccc([C@H]2CC(=O)C=C(c3ccc(Cl)c(Cl)c3)C2)cc1	none
COc1cc(OC)cc(-c2cc(N)n(S(=O)(=O)c3cccc4nsnc34)n2)c1	none
Cc1c(C(=O)NCCC2=CCCCC2)oc2ccc(S(=O)(=O)N3CCOCC3)cc12	TWEAK Fn14 block 52, Peg3 prom inh 66
Cc1c(CCOC(=O)C2C3CC4CC(C3)CC2C4)sc[n+]1CC(=O)c1ccc(Br)cc1 (stereo not drawn)	Peg3 prom inh 100.7
CC(=O)c1c(C)[nH]c(C(=O)OCC(=O)Nc2cc(Cl)ccc2[N+](=O)[O-])c1C	TWEAK Fn14 block 88, TROY NFkB inh 70
COc1ccc2cc(C(=O)Nc3ccccc3)sc(=O)c2c1OC	none
CCN(CC)CCNC(=O)c1ccc(NC(=O)c2cccc(S(=O)(=O)N3CCc4ccccc43)c2)cc1	Peg3 prom inh 77
CCCCNc1nc(Nc2ccc(C)c(Cl)c2)c2cnn(C)c2n1	none
O=C(CN1C(=O)NC(Cc2ccccc2)C1=O)Nc1ccccc1 (stereo not drawn)	TWEAK Fn14 block 96.8 (no result: TROY NFkB inh)
NS(=O)(=O)c1ccc(CCNC(=O)c2ccncc2)cc1	none
O=C(Nc1ccc2c(c1)OCCO2)c1ccc(NC(=O)C2CCCO2)cc1 (stereo not drawn)	HIF-2a inh 58
O=C(NCCCCc1ccccc1)c1cccc(NC(=O)C2CCCC2)c1	none
CN(C)Cc1ccc(-c2nc3cccc4c3n2CCNC4=O)cc1	Peg3 prom inh 58
CC(=O)Nc1ccc(S(=O)(=O)N(C)CC(=O)OC(C)C(=O)NC2CCCCC2)cc1 (stereo not drawn)	none
O=C1ON=C(c2ccccc2)/C1=C/c1ccc(O)c(O)c1	HIF-2a inh 41
